Measurements published in PubChem BioAssay (NCI).
Values joined by “and” are separate entries in the source; they are usually repeats but may differ in a detail not shown here. Equal entries are not always repeated. The panel holds about 79,000 compounds, 15% with a hit somewhere; the sample as a whole holds those more often. Active and inactive are the calls of the source. Cut-off read from the data, not from the text of the source: active = growth inhibition above about 70%; inactive = the rest.

How the values were obtained:
[1] = NCI Yeast Anticancer Drug Screen. Data for the rad50 strain (AID 155);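 note: 0% = growth of vehicle-only cultures of the same strain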; settings: S. cerevisiae rad50 strain growth inhibition, active compounds read high; at 50.0 µM unless noted
In short: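 Inhibition values express reduced yeast growth in compound-treated cultures relative to vehicle-treated controls.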

[2] = NCI Yeast Anticancer Drug Screen. Data for the mec2-1 strain (AID 157); settings: S. cerevisiae mec2-1 strain, active compounds read high; at 50.0 µM unless noted
In short: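 Test agents were screened against the mec2-1 yeast strain, with defined DNA repair or cell cycle alteration. Growth was scored as inhibition against vehicle-only controls.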

[3] = NCI Yeast Anticancer Drug Screen. Data for the sgs1 mgt1 strain (AID 161);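 note: 0% = growth of cultures given vehicle only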; settings: S. cerevisiae sgs1 mgt1 strain, active compounds read high; at 50.0 µM unless noted
In short: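 Read-out: growth inhibition vs vehicle controls. Cells: mutant yeast strain deficient in DNA damage repair.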

[4] = NCI Yeast Anticancer Drug Screen. Data for the cln2 rad14 strain (AID 165);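 note: 0% = growth equal to vehicle treated cultures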; settings: S. cerevisiae cln2 rad14 strain, active compounds read high; at 50.0 µM unless noted
In short: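 Growth of compound-exposed yeast (cln2 rad14 genotype) measured and expressed as inhibition relative to vehicle.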

[5] = NCI Yeast Anticancer Drug Screen. Data for the bub3 strain (AID 167); settings: S. cerevisiae bub3 mutant strain, active compounds read high; at 50.0 µM unless noted
In short: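 Steps: expose the mutant yeast strain to compound; grow alongside vehicle-treated cultures; measure growth; express inhibition against the vehicle cultures.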

[6] = NCI Yeast Anticancer Drug Screen. Data for the mlh1 rad18 strain (AID 175); settings: S. cerevisiae mlh1 rad18 strain growth inhibition, active compounds read high; at 50.0 µM unless noted
In short: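 In this whole-cell yeast screen, a strain with altered DNA damage repair is challenged with compound, and its growth is measured against matched vehicle-treated controls.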

Measured: growth inhibition

OCCC1CCCCN1 (centres undefined)
inactive: [1] 9.25% | [2] -8.4% | [3] -20.4% | [4] -18.4% | [5] -0.75% | [6] 54.5%

COc1ccc(O)c2c1C(=O)CCCC2=O
inactive: [1] 3.65% | [2] -0.75% | [3] 6.35% | [4] -4.6% | [5] 4.05% | [6] 0.7%

Cc1ccc(NC(=O)c2ccc(OP(=O)(O)Nc3ccc(C)cc3)cc2)cc1
inactive: [1] -22.6% | [2] -21.8% | [3] -8.05% | [4] -3.15% | [5] -5.2% | [6] -4.1%

O=C(O)C(F)(F)C(F)(F)C(F)(F)F
inactive: [1] 5.95% | [2] -2.3% | [3] -6.75% | [4] 14.6% | [5] 1.15% | [6] 3.25%

CCOC(CC(=O)NCCNC(C)=O)OCC
inactive: [1] 38% | [2] 4.6% | [3] 7.2% | [4] 2.05% | [5] 18.4% | [6] 43.1%

CC(=O)NC1=NC(=O)/C(=C/c2ccccc2Cl)N1C
inactive: [1] -45.7% | [2] -53.8% | [3] -10.9% | [4] 8% | [5] -8.85% | [6] 28.6%

COc1ccc2nc3cccc([N+](=O)[O-])c3c(NC(C)CN(C)C)c2c1 (centres undefined)
inactive: [1] 52% | [2] 35.9% | [3] 54.1% | [4] 64.3% | [5] 26.4% | [6] 42.9%

BrCC(Br)C1OCCCO1 (centres undefined)
inactive: [1] 18.4% | [2] 18.1% | [3] 38.4% | [4] 22.4% | [5] 5.25% | [6] 34.6%

Oc1ccccc1/C=N\N=C\NN/C=N/N=C/c1ccccc1O
inactive: [1] -8.1% | [2] -0.75% | [3] -4% | [4] 13.8% | [5] 6.4% | [6] 5.55%

O=c1[nH]c2cc(Cl)c([N+](=O)[O-])cc2o1
inactive: [1] 12.1% | [2] -0.5% | [3] -0.5% | [4] -18.1% | [5] -14.9% | [6] 16.7%

O=[N+]([O-])c1ccc(-n2nnc(C3=NCCCN3)c2-c2ccc(Cl)cc2)cc1
inactive: [1] -11.3% | [2] -8.1% | [3] -5.75% | [4] 8.6% | [5] 5.55% | [6] -19.6%

N=C(N)C1CN(CC=O)C(=O)NC1=O (centres undefined)
inactive: [1] -11.7% | [2] 11.1% | [3] -2.65% | [4] 24.9% | [5] -4.15% | [6] 11.8%

COC(=O)/C(=C(\C)NC(C)=O)c1c(C(=O)OC)[nH]c2ccccc12
inactive: [1] -6.85% | [2] -12.5% | [3] -9.15% | [4] 4.15% | [5] -3% | [6] -111%

CS(=O)(=O)CS(C)(=O)=O
inactive: [1] 18.9% | [2] 6.15% | [3] 8.2% | [4] 14.5% | [5] 0.25% | [6] 27.9%

CC(C)CCCC(C)C1CCC2C3CC(C(=O)O)C(C)(CCC(=O)O)C3CCC12C (centres undefined)
inactive: [1] 44% | [2] 36% | [3] 43.9% | [4] 30% | [5] 4% | [6] 41.7%

Nc1cc(C(=O)O)[nH]c(=O)n1
inactive: [1] -23.7% | [2] -18.4% | [3] -20.2% | [4] -70.2% | [5] -18.9% | [6] -10.3%

Cn1cnc2[nH]c(=O)[nH]c(=O)c21
inactive: [1] 3.9% | [2] 12.9% | [3] -8.95% | [4] 1.95% | [5] 8.85% | [6] -0.75%

CC12CCC(=O)C=C1CCCC2=O (centres undefined)
inactive: [1] -7.6% | [2] -12.3% | [3] -11.6% | [4] -14.7% | [5] -7.75% | [6] -3.4%

CC1CC1C(N)C1CC1C (centres undefined)
inactive: [1] 10.3% | [2] 3.15% | [3] -1.95% | [4] 23.9% | [5] 10.8% | [6] 8.3%

CC1=C/C(O)CC(=O)Cc2nc(co2)C(=O)N2CCC=C2C(=O)OC(C(C)C)C(C)/C=C\C(=O)NC/C=C\1 (centres undefined)
inactive: [1] 39.5% and -2.6% | [2] -11.6% and 18.7% | [3] 22.7% and 0.6% | [4] 13.9% and 5.6% | [5] 37.5% and -3% | [6] 35.2% and 2.2%

CCC(CC)C(=O)OC1CCCCC1
inactive: [1] 9.9% | [2] 5.25% | [3] 13.8% | [4] -7.8% | [5] 4.8% | [6] 5.35%

Nc1nc2cc(F)ccc2o1
inactive: [1] 1.05% | [2] -26.1% | [3] -9.7% | [4] -20.1% | [5] -21.6% | [6] -15.2%

O=C(O)c1cccc(-c2ccccc2)c1O.O=C(O)c1cccc(-c2ccccc2)c1O.[Cu]
inactive: [1] 41.2% | [2] 39.5% | [3] 21.6% | [4] 2.6% | [5] 33.9% | [6] 32.4%

CC(=O)NC(C)c1ccccc1 (centres undefined)
inactive: [1] -4.75% | [2] 40.1% | [3] 15.3% | [4] -11.9% | [5] -1.55% | [6] 3.3%

CCOC(=O)c1cc2c(-c3ccccc3)c(-c3ccccc3)c(-c3ccccc3)c(-c3ccccc3)n2n1
inactive: [1] 10.2% | [2] 15.2% | [3] 0.25% | [4] 31.9% | [5] -1.45% | [6] -0.4%

c1ccc(NN=Nc2ncnc3nc[nH]c23)cc1
inactive: [1] 3.35% | [2] 5.9% | [3] -2.2% | [4] -11.8% | [5] 7.7% | [6] 2.7%

O=C(NCCNC(=O)C(Br)(Br)Br)C(Br)(Br)Br
inactive: [2] 53.5% | [3] 58% | [4] 44.7% | [5] 69.5%
active: [1] 82.3% | [6] 72.8%

O=c1[nH]cnc2c1ccc1[nH]ncc12
inactive: [1] 9.45% | [2] 0.2% | [3] -3.35% | [4] -42.2% | [5] -1.05% | [6] 5.4%

CC(C)CCCC(C)C1CCC2C3CC=C4CC(OC(=O)Nc5ccc(S(=O)(=O)NC6CCCCC6)cc5)CCC4(C)C3CCC12C (centres undefined)
inactive: [1] -1.85% | [2] -4.35% | [3] 12.7% | [4] -38.1% | [5] -12.4% | [6] 8.25%

C=CCCC(CCC=C)(C(=O)O)C(=O)O
inactive: [1] -7.1% | [2] -9.7% | [3] -16.7% | [4] 6.65% | [5] -20.9% | [6] -36.8%

ClC1CCC[N-]C1.ClC1CCC[N-]C1.[Cl][Pt+2][Cl] (centres undefined)
inactive: [1] -7.1% | [2] 4.95% | [3] -9.7% | [4] -28.6% | [5] -3.6% | [6] -3.55%

CCOC(=O)C1Oc2ccc([N+](=O)[O-])cc2C1(C)O (centres undefined)
inactive: [1] -1.15% | [2] 0.75% | [3] -6.85% | [4] 22.6% | [5] 1.85% | [6] -4.45%

Nc1c(N2CCOCC2)c(=O)nc2[nH]/c(=C\c3ccccc3)c(=O)n12
inactive: [1] 8.5% | [2] -20.7% | [3] 4.75% | [4] 22% | [5] 8% | [6] -46.8%

NC(=O)c1ccc(F)cc1
inactive: [1] -42.3% | [2] -29.6% | [3] -7.7% | [4] -16.1% | [5] -18.2% | [6] -10.5%

CCCCCCCNC(=O)C(C)Br (centres undefined)
inactive: [1] 17.6% | [2] 26.6% | [3] 16.6% | [4] -41.9% | [5] 19.7% | [6] 22.1%

Cc1cc(OCC(=O)O)cc(C)c1C
inactive: [1] 1% | [2] -8.5% | [3] -15.1% | [4] -18.6% | [5] -4.55% | [6] -1.45%

COC(=O)/C(C#N)=N/O
inactive: [1] 16.6% | [2] -39.1% | [3] -22.8% | [4] 8.4% | [5] -7.7% | [6] -21.6%

COC(=O)CCn1cnc2c(SC)ncnc21
inactive: [1] -27.2% | [2] 16.2% | [3] -44% | [4] 21.5% | [5] 19.2% | [6] -12.7%

CCOc1ccc(N=Cc2ccc3cc(C)ccc3n2)cc1
inactive: [1] -9.95% | [2] -9.65% | [3] -2.4% | [4] 12.2% | [5] -1.8% | [6] -19.9%
